Laboratory results taken from the antibiotic and cytotoxicity screens of Wong et al. (2023).
Out of some 39,000 compounds screened, about 1,500 (3.8%) were called active. The list comes from a sample in which actives are over-represented; it also holds similar structures and randomly drawn compounds.

What follows are compounds tested on HSkMC (human skeletal muscle cells) (assay: cytotoxicity call (relative viability < 0.9)). Conditions: 10 µM.
In the case of COc1ccc(S(=O)(=O)N(C)C[C@@H]2Oc3ccc(NC(=O)CCCN(C)C)cc3C(=O)N([C@H](C)CO)C[C@@H]2C)cc1, the cytotoxicity call is reported as “inactive”.
In the case of CC(C)=CCCC(C)=CCO, the cytotoxicity call is reported as “inactive”.
In the case of C[C@@H]1CCCCO[C@H](CN(C)C(=O)c2ccncc2)[C@H](C)CN([C@H](C)CO)C(=O)c2cc(NS(=O)(=O)c3cn(C)cn3)ccc2O1, the cytotoxicity call is reported as “inactive”.
CO[C@@H]1CN(C)C(=O)c2ccc(NS(=O)(=O)c3cccc(C)c3)cc2OC[C@@H](C)N(Cc2cc(F)ccc2F)C[C@H]1C was tested, and the cytotoxicity call was “inactive”.
For C[C@@H]1CN([C@H](C)CO)C(=O)c2cc(NC(=O)Nc3ccc4c(c3)OCO4)ccc2O[C@@H](C)CCCCO[C@@H]1CN(C)Cc1ccc(Cl)c(Cl)c1, the cytotoxicity call was “inactive”.
With Cc1noc(C)c1NC(=O)Nc1ccc2c(c1)C(=O)N([C@H](C)CO)C[C@H](C)[C@@H](CN(C)C(=O)Nc1cccc3ccccc13)OCCCC[C@H](C)O2 the cytotoxicity call was “inactive”.
C[C@@H]1CN([C@@H](C)CO)C(=O)Cc2cc(NC(=O)NC3CCCCC3)ccc2O[C@H]1CN(C)Cc1ccc(Cl)c(Cl)c1 was tested, and the cytotoxicity call was “inactive”.
For COC(=O)C1=CO[C@@H](O[C@@H]2O[C@H](CO)[C@@H](O)[C@H](O)[C@H]2O)/C(=C\CO)[C@@H]1CC(=O)OCCc1ccc(O)cc1, the cytotoxicity call was “inactive”.
COCCNC(=O)C[C@@H]1CC[C@H]2[C@@H](COc3ccc(NC(=O)Nc4cccc(F)c4)cc3C(=O)N2C)O1 was tested, and the cytotoxicity call was “inactive”.
For C[C@@H]1CN([C@@H](C)CO)C(=O)Cc2cc(NC(=O)Cc3ccccc3)ccc2O[C@@H]1CN(C)Cc1ccc(C(F)(F)F)cc1, the cytotoxicity call was “active”.
With Cc1noc(C)c1S(=O)(=O)N(C)C[C@H]1Oc2ccc(NC(=O)Nc3ccc4c(c3)OCO4)cc2C(=O)N([C@H](C)CO)C[C@@H]1C the cytotoxicity call was “inactive”.
In the case of CN(C)C(=O)c1ccc(-c2cccc(-c3nc(C(=O)NCc4ccccc4)cc4c3[C@H](CCO)N([S@@](=O)C(C)(C)C)C4)c2)cc1, the cytotoxicity call is reported as “inactive”.
With C/C=C(/C)C(=O)O[C@@H]1[C@H](OC(C)=O)[C@]2(CO)[C@H](O)C[C@]3(C)C(=CC[C@H]4[C@@]5(C)CC[C@H](O[C@@H]6O[C@H](C(=O)O)[C@@H](O[C@@H]7O[C@H](CO)[C@@H](O)[C@H](O)[C@H]7O)[C@H](O)[C@H]6O[C@@H]6O[C@H](CO)[C@@H](O)[C@H](O)[C@H]6O)[C@](C)(CO)[C@@H]5CC[C@]43C)[C@@H]2CC1(C)C the cytotoxicity call was “inactive”.
C[C@H](CO)N1C[C@H](C)[C@@H](CN(C)C(=O)CCCN(C)C)OCc2cn(nn2)CCCC1=O was tested, and the cytotoxicity call was “inactive”.
In the case of C[C@@H]1CCCCO[C@H](CN(C)C(=O)Cc2ccccc2)[C@@H](C)CN([C@@H](C)CO)C(=O)c2cc(NS(=O)(=O)c3ccc(F)cc3)ccc2O1, the cytotoxicity call is reported as “inactive”.
In the case of C[C@H]1CN([C@@H](C)CO)C(=O)c2cc(NC(=O)Nc3ccc(F)cc3)ccc2O[C@H]1CN(C)Cc1ccc(Cl)c(Cl)c1, the cytotoxicity call is reported as “inactive”.
C[C@H](CO)N1C[C@H](C)[C@@H](CN(C)Cc2ccc(-c3ccccc3)cc2)Oc2ccc(NC(=O)Nc3ccccc3)cc2C1=O was tested, and the cytotoxicity call was “inactive”.
With C[C@@H]1CN([C@@H](C)CO)C(=O)Cc2cc(NC(=O)C3CCCCC3)ccc2O[C@@H]1CN(C)Cc1ccc(Cl)c(Cl)c1 the cytotoxicity call was “active”.
With COc1ccccc1S(=O)(=O)N[C@H]1CC[C@H](CCNC(=O)C2CC2)O[C@H]1CO the cytotoxicity call was “inactive”.
With C[C@@H]1CN([C@@H](C)CO)C(=O)c2cccc(NC(=O)Nc3cccc4ccccc34)c2O[C@H]1CN(C)C(=O)Nc1ccc(C(F)(F)F)cc1 the cytotoxicity call was “active”.
C[C@@H]1CCCCO[C@H](CN(C)C(=O)C2CCCCC2)[C@H](C)CN([C@H](C)CO)C(=O)c2cc(NC(=O)Cc3ccccc3)ccc2O1 was tested, and the cytotoxicity call was “inactive”.
In the case of C[C@@H]1CCCCO[C@H](CN(C)C(=O)c2ccccc2)[C@H](C)CN([C@H](C)CO)C(=O)c2cc(NC(=O)C3CCCCC3)ccc2O1, the cytotoxicity call is reported as “inactive”.
For C[C@@H]1CN([C@@H](C)CO)C(=O)c2c(c3ccccc3n2C)-c2ccccc2CO[C@@H]1CN(C)Cc1cccc(C(F)(F)F)c1, the cytotoxicity call was “active”.
For C[C@H]1CCCCO[C@@H](CN(C)Cc2ccc(C(F)(F)F)cc2)[C@@H](C)CN([C@@H](C)CO)C(=O)c2cc(NC(=O)Nc3ccc(C(F)(F)F)cc3)ccc2O1, the cytotoxicity call was “active”.
COc1ccc(NC(=O)Nc2ccc3c(c2)C(=O)N([C@@H](C)CO)C[C@H](C)[C@H](CN(C)C(=O)NC2CCCCC2)OCCCC[C@H](C)O3)cc1 was tested, and the cytotoxicity call was “inactive”.
c1ccc(-c2nc(C34CC5CC(CC(C5)C3)C4)cs2)cc1 was tested, and the cytotoxicity call was “inactive”.
In the case of CN(c1ncccc1CNc1nc(Nc2ccc3c(c2)CC(=O)N3)ncc1C(F)(F)F)S(C)(=O)=O, the cytotoxicity call is reported as “active”.
For O=C(C[C@@H]1CC[C@H]2[C@@H](COC[C@@H](O)CN2C(=O)c2ccc3c(c2)OCO3)O1)NCCN1CCCCC1, the cytotoxicity call was “inactive”.
For C[C@@H]1CN([C@H](C)CO)C(=O)c2cc(NC(=O)Nc3ccc(C(F)(F)F)cc3)ccc2O[C@@H]1CN(C)Cc1ccncc1, the cytotoxicity call was “inactive”.
C[C@@H]1CCCCO[C@@H](CN(C)C(=O)c2ccccc2)[C@@H](C)CN([C@H](C)CO)C(=O)c2cc(NC(=O)NC3CCCCC3)ccc2O1 was tested, and the cytotoxicity call was “inactive”.
With Cc1noc(C)c1S(=O)(=O)Nc1ccc2c(c1)C(=O)N([C@H](C)CO)C[C@@H](C)[C@@H](CN(C)Cc1ccc(Oc3ccccc3)cc1)O2 the cytotoxicity call was “inactive”.
COc1ccc2c3c([nH]c2c1)[C@@H](CO)N(CC1CCCC1)C[C@]13CCN(CC1)C(=O)c1ccc(cc1)F was tested, and the cytotoxicity call was “active”.
In the case of O=C(CN1CCOCC1)NCC[C@H]1CC[C@H](NC(=O)c2ccccc2F)[C@@H](CO)O1, the cytotoxicity call is reported as “inactive”.
In the case of COC(=O)c1c(CC[C@@H](CO)NC(=O)N[C@H](Cn2cc(-c3ccccc3C)nn2)C(C)C)oc(C(C)=O)c1C(=O)OC, the cytotoxicity call is reported as “inactive”.
In the case of COc1ccc(NC(=O)Nc2ccc3c(c2)C(=O)N([C@H](C)CO)C[C@@H](C)[C@@H](CN(C)C(=O)NC(C)C)OCCCC[C@H](C)O3)cc1, the cytotoxicity call is reported as “inactive”.
In the case of CC(C)NC(=O)N(C)C[C@@H]1Oc2ccc(NS(=O)(=O)c3cn(C)cn3)cc2CC(=O)N([C@H](C)CO)C[C@H]1C, the cytotoxicity call is reported as “inactive”.
For CC(C)[C@H]1CC[C@@H](C)C[C@@H]1NC(=O)c1cccc2ccccc12, the cytotoxicity call was “inactive”.
For Cn1nnc(NCc2ccccc2)n1, the cytotoxicity call was “inactive”.
